Experimental data from PubChem BioAssay AID1458 (National Center for Advancing Translational Sciences (NCATS), 2008).
The whole screen tested about 210,000 compounds, of which about 5,900 (2.8%) were called active. Not shown: some 5% with an inconclusive outcome. Calls follow the shape of the dose curve; as a rule, active = well fitted activation curve with a large enough effect; inconclusive = small, poorly fitted or top-dose-only effect; inactive = no such curve, though single readings can be large or run the other way. Shown is part of a subset that was picked to be rich in actives.

Assay: qHTS Assay for Enhancers of SMN2 Splice Variant Expression; also: nearly all actives have a fitted effect of over 55% in size; as to activity change, positive = activation: % of control where 0% means no effect
Conditions: HEK293 SMN2-luciferase splicing reporter, luminescence, 30-36 h; series mostly up to 46.1 µM; activity change, positive = activation: at the top concentration
Outline: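 qHTS luciferase splicing reporter: luminescence rises when SMN2 exon 7 is included in transfected HEK293 cells. Compound exposure lasted 30-36 h at 37C, with 4.5 mM final sodium butyrate as control, followed by a ONE-Glo read.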
Potency is read from the fitted curve at half-maximal effect.

Activity change, positive = activation, inactive:
COc1ccc(OC)c(NC(=O)C2CCN(S(=O)(=O)c3ccc(C)cc3)CC2)c1 -5.72%
CS(=O)(=O)n1nc(-c2ccccc2)nc1NCc1ccco1 2.41%
Cc1cccn2c(=O)c3cc(C(=O)NC(C)c4ccccc4)c(=N)n(CCCO)c3nc12 (stereo not drawn) -17.4%
Cc1cc(Nc2ccccc2)n(CCC#N)n1 -1.03%
CCc1ccc(NC(=O)N2CCN(c3ccccc3)CC2)cc1 1.4%
O=C1CC(c2nnc(Cc3ccc(Cl)cc3)o2)CN1c1ccccc1 (stereo not drawn) 10.3%
CN(C)c1ccnc2sc3c(=O)n(Cc4ccccc4)cnc3c12 -24%
COc1ccc(-c2nn(-c3ccccc3)cc2/C=C\C(=O)Nc2ccc(C(=O)O)cc2)cc1 -2.02%
COc1ccc(C2NC(=O)N(C)C3=C2C(=O)N(c2ccc(C(=O)O)cc2)C3)cc1 (stereo not drawn) -7.2%
CCCOc1ccccc1C(=O)NCCCC(=O)O -16.9%
Cc1cc2nn(-c3ccc(Cl)cc3)nc2cc1NC(=O)C(C)C -8.91%
CCn1cc(C(=O)N2CCN(c3cc(C)ccc3C)CC2)c(=O)c2cc(S(=O)(=O)N(C)C3CCCCC3)ccc21 -12.9%
O=C(Cn1ncc2c3ccccc3n(Cc3ccccc3)c2c1=O)NCc1ccccn1 11.5%
Cn1cc([N+](=O)[O-])c(C(=O)Nc2cnn(Cc3ccc(F)cc3)c2)n1 -2.65%
COc1ccc2nc(NC(=O)[C@@H]3CCCN3C(=O)c3cccs3)sc2c1 2.5%
Cc1cc(C)c(NC(=O)CCc2c(C)nc3c(c(C)nn3C(C)(C)C)c2C)c(C)c1 1.34%
CC(C)(C)NC(=O)NC(=O)COC(=O)Cc1ccc(Cl)cc1Cl 9.02%
Cn1nc(-c2ccccc2)c(-c2ccccc2)c(C(=O)Nc2ccc(S(N)(=O)=O)cc2)c1=O 8.83%
CC(CCCc1ccccc1)NC(=O)c1nn(-c2ccc(Cl)cc2)nc1CO (stereo not drawn) -47.2%
CCOc1ccc(S(=O)(=O)Nc2nc3cc(OC)ccc3s2)cc1 8.16%
Cc1ccc(-n2nc(C)c(C(=O)O)c2-n2cccc2)cc1 3.71%
COc1ccc(N2CCN(Cc3nc4c(c(=O)[nH]c(=O)n4C)n3Cc3ccc(Cl)cc3)CC2)cc1 -0.446%
COc1ccc(C)cc1-n1c(-c2ccc(C)cc2)cc2c1CC(C)(C)CC2=O 10.6%
CCn1c(=O)cc(OCC(=O)Nc2cc(Cl)c(OC)cc2OC)c2ccccc21 7.37%
N#Cc1c(NC(=O)C2CC(Cl)=CCC2C(=O)O)sc2c1CCCCC2 (stereo not drawn) -0.264%
COc1ccc(OCC(=O)Nc2nnc(-c3ccco3)s2)cc1 4.15%
Cc1nc(SCC(=O)N2CCN(c3ccccc3)CC2)[nH]c(=O)c1C 7.64%
COc1ccc(C(=O)Nc2ccc(CN3CCOCC3)cc2)cc1 -18%
COc1cc(Br)cc2cc(S(=O)(=O)c3ccccc3)c(=O)oc12 3.68%
Cc1nc(SCCOc2ccc(Cl)cc2)[nH]c(=O)c1Cc1ccccc1 1.8%
Cc1ccc(C(=O)Nc2nc(-c3ccccc3)ns2)cc1 25.4%
CCSc1nnc(NC(=O)Cc2ccccc2OC)s1 -8.87%
COc1ccc(/C=N\NC(=O)c2sc(N)nc2C)cc1OC 29.4%
Cc1nnc(C)n1/N=C/c1ccc(C(C)C)cc1 -20.6%
CCOC(=O)CSc1nnc(NC(=O)c2cccc(S(=O)(=O)N3CCCCC3)c2)s1 -29.9%
Cc1ccc(S(=O)(=O)Nc2nc(C)cc(N/N=C/c3ccc(O)cc3)n2)cc1 8.38%
Cc1nonc1C(=O)N/N=C/c1ccc(O)cc1 1.94% [at 1.84 µM]
CC(=O)c1sc(NC(=O)C2=NN(c3ccccc3)C(=O)CC2)nc1C 7.92%
Cc1ccc(S(=O)(=O)NCCN2CCOCC2)cc1C 38.2%
O=C(NCCC1=CCCCC1)C1CCN(Cc2cnn(-c3ccccc3)c2-n2cccc2)CC1 -22.3%
CCOc1cccc(NC(=O)CSc2ncc(-c3ccc(Cl)cc3)[nH]2)c1 -10.3%
CO[C@@]12[C@@H](COC(N)=O)C3=C(C(=O)C(C)=C(N)C3=O)N1C[C@@H]1N[C@@H]12 -77.1%
CC(=O)C1C(c2cccc(Oc3ccccc3)c2)NC(=O)NC1(O)C(F)(F)F (stereo not drawn) 8.81%
Cc1ccsc1CN(C(=O)c1oc2ccc(Br)cc2c1C)C1CCS(=O)(=O)C1 (stereo not drawn) -38.8%
S=C(Nc1cccc(Cl)c1)Nc1ccc2cn[nH]c2c1 27.5%
CCCCC12CN3CC(C)(CN(C1)C3c1ccc(O)c(OC)c1)C2=O (stereo not drawn) 1.53%
O=C(CCS(=O)(=O)c1ccccc1)Nc1nc2c(s1)CCCC2 -6.46%
O=C(Nc1cccc(NC(=O)c2ccco2)c1)c1cnccn1 2.47%
CCC(=O)N1CCc2cc(S(=O)(=O)NC(Cc3ccccc3)C(=O)NCc3ccc(C)cc3)ccc21 (stereo not drawn) 2.27%
COc1cc(SC)ccc1C(=O)Nc1nc(C)cs1 -80.7%
CCCNC(=O)CCn1nc(-c2ccccc2)c2ccccc2c1=O -2.38%
c1ccc(-c2[nH]ncc2-c2nc3ccccc3[nH]2)cc1 23.7%
CCOC(=O)/C(C#N)=C/c1ccc(OCC(=O)Nc2ccccc2)c(OC)c1 22%
Cc1ccc(F)cc1NC(=O)c1ccc2c(c1)OCO2 -18.3%
Cc1cc(C)c2nc(NC(=O)c3ccc4c(c3)OCO4)sc2c1 3.44%
Fc1cccc(-n2ncc3c2ncn2nc(-c4ccccc4Cl)nc32)c1 11.6%
Cc1ccc(NC(=O)CN2C(=O)CC(C)Sc3ccccc32)c(C)c1 (stereo not drawn) -2.75%
Cc1ccc(Cl)cc1NC(=O)CCS(=O)(=O)c1ccc(Br)s1 -15.5%
Cc1ccc2oc(C(=O)Nc3ccc(S(=O)(=O)N4CCCCCC4)cc3)cc(=O)c2c1 5.39%
Cc1nn(-c2nc(-c3ccccc3)cc(C(F)(F)F)n2)c(C)c1Cl -3.6%
Cc1ccc(NC(=O)Nc2sc3nc4n(c(=O)c3c2C)CCC(C)CC4)c(Cl)c1 (stereo not drawn) 6.1%
CCOc1ccc(OCC)c(NC(=O)c2c(C)nn(-c3ccccc3)c2-n2cccc2)c1 -0.729%
COc1ccccc1N1CCN(c2ncnc3onc(-c4cccc(Cl)c4)c23)CC1 -0.084%
COc1c(C)cccc1C(=O)Nc1cc(Cl)ccc1N1CCOCC1 11.4%
CCOC(=O)c1ccc(NC(=O)CCn2c(=O)oc3ccccc32)cc1 -14.6%
O=C(Nc1ccc(OC(F)(F)F)cc1)c1cc2c(=O)n3ccccc3nc2s1 4.24%
CC(=O)Nc1cccc(C(=O)Nc2nc(C)cs2)c1 2.64%
CCc1nnc(NC(=O)c2cccs2)s1 15%
COc1ccc(Cl)cc1NC(=O)CSc1nc(-c2cccs2)cc(C(F)(F)F)n1 -0.0208%
O=C(Cc1ccccc1)NNC(=O)C1CCN(c2ncccn2)CC1 4.38%
Cc1cc(NC(=O)c2cccc(Cl)c2)ccc1-c1cc2ccccc2oc1=O -3.74%
O=C(c1cccs1)N1CCC(c2nc3ccccc3s2)CC1 -20.4%
Cc1ccc(-c2nc3ccccn3c2Nc2c(C)cccc2C)o1 -0.98%
O=C(NCc1ccccn1)Nc1ccc(F)cc1 9.31%
C#CC(C)(CC)NC(=O)Cn1nnc(-c2ccc(OCc3c(F)cccc3Cl)cc2)n1 (stereo not drawn) -28%
COc1ccc2[nH]cc(CCNc3ncnc4ccc(-c5ccccc5CN(C)C)cc34)c2c1 -14.1%
NC(=O)COC(=O)/C=C/c1ccc2ccccc2n1 4.91%
CC1=C(C(=O)Nc2ccccc2)C(c2ccc(C)cc2)n2nc(SCc3ccccc3C)nc2N1 (stereo not drawn) 6.65%
CCCOC(=O)c1cc2ccccc2oc1=O -9.46%
Cc1ccc(-c2nnc(SC(C)C#N)n2N)cc1 (stereo not drawn) 5.91%
Cc1cccc(C)c1Nc1nnc(SCC(=O)Nc2sccc2C#N)s1 13.8%
COc1ccc(-c2csc(NC(=O)CCCc3cccs3)n2)cc1 -8.51%
COc1ccc(-n2c(SC)nc3sc4c(c3c2=O)CCN(C(C)=O)C4)cc1 18.7%
NCCC(=O)c1ccccc1N -8.09%
Cc1ccccc1NC(=O)c1cc2c([nH]c1=O)CC(C)(C)CC2=O 14.6%

Potency, active:
Cc1cc(Nc2ccccc2)n(C(=O)c2ccc(N)cc2)n1 11.2 µM
Cc1cc(/C=C2/C(=N)N3C(=NC2=O)SN=C3S(C)(=O)=O)c(C)n1-c1ccccc1 15.8 µM
CCCCCc1ccc(-c2ccc(C(=O)O)cc2)nc1 3.98 µM
Cc1ccc(NC(=O)c2csc3c2CCCC3)cc1 4.47 µM
N#Cc1ccccc1NC(=O)c1cccc(COc2ccc(Cl)cc2Cl)c1 0.794 µM
O=C(CCc1ccccc1)Nc1cccc(-c2nnc(-c3ccco3)o2)c1 12.6 µM
COC(=O)CCC(=O)N1CCCC(CO)(Cc2ccccc2)C1 (stereo not drawn) 14.1 µM
Cc1cccc(CSc2ccc(-c3cccs3)nn2)c1 20 µM
CCOc1cccc(C(=O)Nc2nnc(-c3cccs3)s2)c1 12.6 µM
CCS(=O)(=O)n1nc(-c2ccccc2)nc1SCc1ccccc1 22.4 µM
O=C(NCc1ccc(F)cc1)c1ccc2nc(N3CCCCC3)sc2c1 4.47 µM
CCCn1c(C)cc(/C=C(\C#N)C(=O)OCC(=O)Nc2cc(OC)c(OC)c(OC)c2)c1C 14.1 µM
c1ccc2[nH]c(-c3nc4ccccc4[nH]3)nc2c1 7.94 µM
COc1cccc(OCC(=O)Nc2ccccc2C(N)=O)c1 11.2 µM
Cc1cc(C)c(C#N)c(SCC(=O)Nc2ccccc2)n1 12.6 µM
CC(C)c1ccc(Nc2nnc(SCC(=O)c3nnc(-c4ccccc4)o3)s2)cc1 10 µM
CCOC(=O)c1c(C)[nH]c(C(=O)NCc2ccccc2OC)c1C 10 µM
CN(C)c1ccnc2sc(C(=O)c3ccccc3)c(N)c12 14.1 µM
